Compounds with a hit are over-represented: about 4% of the library has one in this group of screens.
Glioma ERSR ind – ER stress response induction in glioma. U87-MG GRP78 promoter luciferase reporter, 16 h. Potency, µM, for the others: at the highest dose activation, actives largely listed as activators. actives 0.02% (n = 420,000); active means well fitted activation curve with a large enough effect; further: potency means the concentration at half of the fitted maximal effect; series mostly up to about 76 µM; % of control where 0% means no effect; nearly all actives have a fitted effect of over 35% in size
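Stably transfected U87-MG human glioma cells carrying a GRP78-based luminescent sensor were seeded at 1000 cells/well, pin-dosed with compounds and incubated 16 h. Luciferase reagent was then added, and end-point luminescence was read after 10 min at room temperature.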
D1 potentiator – enhances dopamine response at the human D1 receptor. actives 0.036% (n = 360,000). HEK293 TREx D1 cells, calcium flux, dopamine EC20 potentiation. potentiation, % at 10 µM; in the data active means potentiation above about 30%; further: 0% is about no effect
D1 antagonist – human D1 dopamine receptor antagonism. activity change, negative = inhibition, % at 10 µM. HEK293 TREx D1 cells, calcium flux, dopamine EC80; hits give low values. AID 504652. actives 3.2% (n = 360,000). P21728; in the data active means activity change below about -30%; further: on the % scale 0 is the no-effect control and ±100 the full control effect
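Calcium flux readout: force-coupled, inducible Hek293 Trex D1 line, cells induced overnight at 30 C with tetracycline, dye-loaded 30–90 min at RT. Antagonism scored against EC80 dopamine challenge given 180 s after compound.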
TRHR enhancer – allosteric enhancers of human TRH receptor | P34981 | TRHR cells, fluo-8 calcium fluorescence, EC20 TRH enhancement | enhancement, % at 2 µM | actives 0.66% (n = 360,000) | AID 493056; in the data active means enhancement above about 30%; further: 0% is about no effect
Target sequence (P34981 whole entry, looked up): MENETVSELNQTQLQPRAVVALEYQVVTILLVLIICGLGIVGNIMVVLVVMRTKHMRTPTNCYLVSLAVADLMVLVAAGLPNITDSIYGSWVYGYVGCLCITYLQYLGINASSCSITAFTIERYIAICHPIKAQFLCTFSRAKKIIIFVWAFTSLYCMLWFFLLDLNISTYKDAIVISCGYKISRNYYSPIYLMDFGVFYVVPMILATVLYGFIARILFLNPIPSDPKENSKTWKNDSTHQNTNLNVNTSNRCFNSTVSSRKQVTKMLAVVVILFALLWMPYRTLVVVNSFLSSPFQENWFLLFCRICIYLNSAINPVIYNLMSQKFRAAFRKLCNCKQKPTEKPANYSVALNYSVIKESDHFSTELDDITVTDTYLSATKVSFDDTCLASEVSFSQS
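Enhancer read-out: after compound pinning and an initial kinetic agonist-mode read, an EC20 of TRH (10 nM final) was injected and fluo-8 calcium signal (Ex 480/Em 530) followed at 1 s/cycle for 100 cycles in TRHR-expressing cells.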
D1 agonist – activates the human D1 dopamine receptor; P21728; HEK293 T-REx D1 cells, calcium flux, agonist mode; activation, % at 2 µM; actives 1% (n = 360,000); AID 504660; further: 0% is about no effect
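Inducible HEK293 T-REx D1 cells, force-coupled to calcium signalling, were plated at 4000 cells/well with tetracycline and held overnight at 30 C. After no-wash calcium dye loading, compound-evoked calcium rise over 180 s flagged agonists.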
TRHR ag – TRH receptor (human) agonism. P34981. TRHR cells, calcium flux fluo-8, FDSS agonist mode. activation, % at 2 µM. actives 0.18% (n = 360,000). AID 493084; further: 0% is about no effect
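TRHR-expressing cells loaded with fluo-8 calcium dye; 23 nL library compound pin-transferred, kinetic FDSS fluorescence (Ex 480/Em 530) recorded about 180 s for agonist-induced calcium release, before a 10 nM TRH EC20 addition for potentiator mode.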
Active calls of the source: *; ? = inconclusive; / = no result given. Unless noted, no stated cut-off is given here; in the data, active means activation above about 30%; inactive means the rest.

SMILES	Glioma ERSR ind	D1 potentiator	D1 antagonist	TRHR enhancer	D1 agonist	TRHR ag
CC(=Nc1ccccc1O)c1sc2ccccc2c1O	0%	-4	-25	6	48*	16
COc1cccc(-c2ccc(NC(=O)C3CCCN(Cc4ccco4)C3)cc2)c1 (configuration not stated)	5%	/	/	/	/	/
Cc1cn2c(=O)cc(COC(=O)c3ccc(NC(=O)COc4ccc(C)c(C)c4)cc3)nc2s1	1%	0	-36*	-1	2	1
CCOc1cc(CNCCSc2nnnn2-c2ccccc2)cc(Cl)c1OC	?	1	-2	6	40*	-2
O=C(O)c1nn(Cc2nc3ccccc3o2)c(=O)c2ccccc12	0%	/	-77*	2	3	-2
CCN(CC)CCNC(=O)c1ccc(NC(=O)c2cccc(S(=O)(=O)Nc3ccc(C)cc3)c2)cc1	-4%	-19	-77*	0	1	0
CCOc1ccccc1C(=O)NC1CCN(CC(=O)Nc2cc(OC)ccc2OC)CC1	-3%	-11	-31*	-5	0	-1
CC(C)Oc1ccc(C(CC(=O)O)NC(=O)C2CCCCC2)cc1 (configuration not stated)	2%	-6	-10	-3	3	0
CC(=O)c1sc(NC(=O)C2(F)C(F)(F)C(F)(F)C(F)(F)C(F)(F)C2(F)F)nc1C	-4%	4	-35*	2	23	-1
COCCCNC(=O)CCc1c(C)nc2nc(-c3cc(OC)cc(OC)c3)nn2c1C	0%	-2	-31*	22	1	0
Cn1c(=O)n(C)c2cc([N+](=O)[O-])c(N3CCN(C(=O)c4cccc(Cl)c4)CC3)cc21	-3%	-4	-14	38*	4	0
CCOc1ccc2nc(NC3=NC(C)(C)C=C(C)N3)nc(C)c2c1	-4%	-2	4	32*	1	0
NNC(=O)c1nnn(-c2nonc2N)c1CN1CCc2ccccc2C1	-1%	0	3	-6	-2	1
CCCOc1ccc(NC(=O)CC2C(=O)N(CC)C(=S)N2CCNC(C)=O)cc1 (configuration not stated)	-3%	2	-1	-2	1	1
COc1ccc(/C=N/NC(=O)c2cccnc2)cc1CN1CCOCC1	-2%	1	5	0	2	1
Cc1ccc2c(c1)NC(=O)c1cccnc1O2	/	1	6	3	1	0
O=C(Nc1c(O)c2ccccc2oc1=O)c1cccc(F)c1	-5%	4	-2	-2	1	0
Cc1ccccc1OCCCCn1c(CO)nc2ccccc21	-4%	-9	-21	-4	15	0
CCOc1ccc(C(=O)Nc2ccc(N3CCN(C)CC3)cc2)cc1	-4%	-7	-24	15	3	0
CCOC(=O)c1c(C)[nH]c(C)c1S(=O)(=O)NCCN1CCN(c2ccccc2F)CC1	-5%	-20	-79*	-4	2	0
CCC(C(=O)NC1CC(C)(C)NC(C)(C)C1)c1ccccc1 (configuration not stated)	-5%	-14	-4	-3	-1	0
Cc1ccc2nc(N3CCN(c4ccccc4F)CC3)c3nnnn3c2c1	-4%	-1	-11	0	2	1
COC(=O)c1ccc(NC(=O)CSc2ccccc2)cc1	6%	-4	-75*	2	2	0
CCOC(=O)C(=Cc1cc(=O)c(OC)co1)C(=O)OCC	-15%	-3	-8	-4	4	0
Cc1ccc(Cl)cc1-n1ncc2c(Nc3cccc(C)c3C)ncnc21	16%	-2	4	5	57*	5
SMILES	Glioma ERSR ind	D1 potentiator	D1 antagonist	TRHR enhancer	D1 agonist	TRHR ag
CC1CCN(CC(=O)Nc2ccc(S(=O)(=O)N3CCCC(C)C3)cc2)CC1 (configuration not stated)	-1%	-5	-32*	0	20	2
CN1CCN(C2=Cc3ccc(Cl)cc3Sc3ccc(F)cc32)CC1	-17%	-28	-91*	5	9	1
COCCCNC(=S)NCCc1ccc(F)cc1	-1%	-2	6	3	1	-1
COc1ccc2oc(C(=O)OCC(=O)N3CC(C)OC(C)C3)c(C)c2c1 (configuration not stated)	-2%	-7	-22	-2	2	0
Cc1ccc(C23CC4CC(CC(C(=O)NC(C(=O)O)C(C)C)(C4)C2)C3)cc1 (configuration not stated)	-2%	-2	-17	-4	4	0
Cn1c(-c2ccc([N+](=O)[O-])cc2)nc2ccccc21	4%	-12	-18	-1	1	-3
C=CCn1c(SC(C)CC)nc(O)cc1=O (configuration not stated)	?	6	-29	-2	140*	9
CN=C1S/C(=C\c2cc(C)n(-c3ccccc3F)c2C)C(=O)N1C	1%	-4	-43*	5	6	0
Cc1cc(NCc2ccco2)nc(N2CCC(C(=O)NC3CCCCC3)CC2)n1	-3%	3	-1	-7	0	0
O=C(NCC1CCCO1)c1c(O)c2cccc3c2n(c1=O)CCC3 (configuration not stated)	1%	0	-53*	3	0	0
Cc1ccc(CONC(=O)c2cccc([N+](=O)[O-])c2)cc1	1%	-10	-4	2	0	1
O=C(O)c1ccc2c(=O)[nH]c(CN3CCOCC3)nc2c1	-3%	-3	-11	-4	-2	-1
CCCCNc1nc2c(c(=O)n(C)c(=O)n2C)n1CC(O)COc1ccccc1C (configuration not stated)	-3%	-1	-17	0	-1	-1
O=[N+]([O-])c1ccc(N2CCN(c3ccccc3)CC2)cc1	-1%	-4	-10	-7	2	1
COc1ccc(C)cc1NC(=O)CN1CCCC1c1ccc2c(c1)OCCCO2 (configuration not stated)	-4%	/	/	/	/	/
CC1CC(=O)Nc2ccccc2S1(=O)=O (configuration not stated)	-5%	-1	-32*	5	2	1
CCN(CC)c1ccc2cc(-c3nnc(Nc4ccc(C)cc4)s3)c(=O)oc2c1	-7%	-1	-60*	-17	421*	159*
CN1CCN(c2ccc(NC(=O)c3ccc4ccccc4c3)cc2)CC1	-15%	-16	-71*	-1	10	0
CCCCn1c(=O)nc2n(-c3ccc(F)cc3)c3ccccc3cc-2c1=O	-1%	1	-9	-4	-1	0
CC(=O)NNc1ncnc2c1cnn2-c1ccc(C)cc1	-1%	-2	0	0	4	1
COc1ccc(-n2[nH]c(C)cc2=O)cc1	-5%	-3	18	33*	3	0

Compound activity (PubChem BioAssay)
